Experimental findings from PubChem BioAssay AID449762 (Southern Research Specialized Biocontainment Screening …, 2010) are described below.

Molecules are shown by their SMILES. Out of some 330,000 compounds screened, about 1,900 (0.58%) were called active. Inconclusive results (about 4%) are left out. No stated cut-off is given here; in the data, inconclusive means inhibition above about 70% without an active follow-up result; inactive means below that. These entries were drawn from the full list. Entries with a potency or affinity are not part of this list.

The nature of the assay: M. tuberculosis growth inhibition, HTS (AID 449762).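 Further: bacterial growth assessed after seven days of incubation.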 Conditions: M. tuberculosis H37Rv growth inhibition, 7H9 media; at 25 µM; stronger effect = higher value.
A word on the inhibition: it is the relative decrease from the control value, in per cent. For `O=C(CCS(=O)(=O)c1ccc(Cl)cc1)N1CCN(c2ccccc2F)CC1`, the inhibition is -3.9% (inactive).

With `COc1ccc(OC)c(CN2CCN(C(=O)CNC(=O)c3cc(C)cc(C)c3)CC2)c1`, the inhibition was 1.7% (inactive).

With `COc1ccc(OC)c(CN2CCN(C(=O)CCNC(=O)c3ccc(Br)cc3)CC2)c1`, the inhibition is -2.93% (inactive).

Turning to `CCc1cc(C(=O)NN2C(=O)NC3(CCCCC3)C2=O)sc1C`, the inhibition is -5.54% (inactive).

For the compound `Cc1ccc(NC(=O)c2sc(Cl)nc2-c2ccccc2)cc1`, the inhibition was 1.87% (inactive).

For `O=C(NC1CCCCCC1)c1cc(S(=O)(=O)N2CCOCC2)ccc1N1CCCCC1`, the inhibition is -7.36% (inactive).

`CCCCCCCNC(=O)C1(CC2CC(c3cccc(Br)c3)=NO2)CCN(C(=O)Cc2ccc(F)cc2)CC1` (stereo not drawn): the inhibition is 1.04% (inactive).

As for `CCCCCCCNC(=O)C1(CC2CC(c3ccccc3)=NO2)CCNCC1` (stereo not drawn), the inhibition is -6.2% (inactive).

In the case of `Cc1ccc(-n2c(SCC(=O)NCCN3C(=O)CSC3=O)nnc2-c2ccccc2)cc1`, the inhibition was -2.1% (inactive).

In the case of `O=C(Nc1ccc(-c2csc(Nc3ccccc3)n2)cc1)c1cccc(C(F)(F)F)c1`, the inhibition was 1.22% (inactive).

Consider `O=C(Nc1ccc(-c2csc(Nc3cccc(C(F)(F)F)c3)n2)cc1)c1ccccc1`, for which the inhibition is 50.9% (inactive).

In the case of `O=C(N/N=C1\CCCc2ccccc21)c1ccccc1Cl`, the inhibition was 5.05% (inactive).

As to `Cc1ccc(C(=O)N/N=C2\CCCc3ccccc32)c(C)c1`, the inhibition is -7.5% (inactive).

In the case of `CCOc1ccc(CN(C)C(=O)c2cccnc2OCC)cc1OC`, the inhibition was -1.02% (inactive).

As for `CCOc1ccc(C(C)NC(=O)Nc2ccc(F)cc2F)cc1` (stereo not drawn), the inhibition is 6.1% (inactive).

For the compound `C(=N\Nc1nc2ccccc2[nH]1)/c1ccccc1`, the inhibition was 33.3% (inactive).

Regarding `Cn1c(/C=N/c2nc3ccccc3[nH]2)nc2ccccc21`, the inhibition was 43.9% (inactive).

Consider `CCOc1ccc(OCCNC(=O)C(NC(=O)c2c(F)cccc2F)C(C)C)cc1` (stereo not drawn), for which the inhibition was -12.3% (inactive).

In the case of `COc1ccc(Nc2nnc(SC(C)C(=O)NC3CC3)s2)cc1` (stereo not drawn), the inhibition is -1.49% (inactive).

Take `Cc1c(NC(=S)N/N=C/c2cccc(O)c2)c(=O)n(-c2ccccc2)n1C`: the inhibition is -10.1% (inactive).

As to `N=c1c2c(-c3ccccc3)c(-c3ccccc3)n(Cc3ccco3)c2ncn1CCCO`, the inhibition was 16.4% (inactive).

For `N=c1c2c(-c3ccccc3)c(-c3ccccc3)n(Cc3ccco3)c2ncn1CCO`, the inhibition is 52.9% (inactive).

In the case of `O=C(Oc1ccccc1C(=S)N1CCOCC1)c1ccc([N+](=O)[O-])cc1[N+](=O)[O-]`, the inhibition is 38.5% (inactive).

On to `O=C(C1=C(O)C(=O)N(CCOCCO)C1c1cccc([N+](=O)[O-])c1)c1cccs1` (stereo not drawn), for which the inhibition is -3.54% (inactive).

`Cc1ccc(-c2cc(C(=O)N3CC(C)OC(C)C3)c3ccccc3n2)o1` (stereo not drawn): the inhibition was -3.5% (inactive).

As to `COc1ccc2nc(NC(=O)C3CSC4(C)CCC(=O)N34)sc2c1` (stereo not drawn), the inhibition was 8.66% (inactive).

Consider `COc1ccc(C(CNC(=O)c2cccc(NS(=O)(=O)c3ccccc3)c2)N(C)C)cc1` (stereo not drawn), for which the inhibition was -11.7% (inactive).

Turning to `CCCCCCOC(=O)C(C#N)c1nc2ccccc2nc1N1CCOCC1` (stereo not drawn), the inhibition was 5.48% (inactive).

Turning to `CCCCCCOC(=O)C(C#N)c1nc2ccccc2nc1N1CCCCC1` (stereo not drawn), the inhibition was 6.23% (inactive).

`CCOC(=O)CC(=O)CSc1nccc(-c2cccnc2)n1`: the inhibition is 2.54% (inactive).

For the compound `COc1cc(OC)cc(C(=O)NCc2ccc3c(c2)cc(C)n3C)c1`, the inhibition was 55.2% (inactive).

Consider `O=S(=O)(NC1CCCCC1N1CCN(c2ccc(F)cc2)CC1)c1ccccc1` (stereo not drawn), for which the inhibition is 11.3% (inactive).

In the case of `COc1ccc(-c2ccc(N(C)C)cc2)cc1[C@H]1[C@@H]2C=CCC[C@@]2(C)C(=O)N1Cc1ccccc1`, the inhibition is -2.81% (inactive).

Take `COc1ccc(-c2ccc(C)cc2)cc1[C@H]1[C@@H]2C=CCC[C@@]2(C)C(=O)N1Cc1ccccc1`: the inhibition was 2.77% (inactive).

As to `CC(Sc1ccc(S(=O)(=O)N2CCOCC2)cc1[N+](=O)[O-])C(=O)O` (stereo not drawn), the inhibition was 1.21% (inactive).

With `O=C(/C=C/c1ccccc1)N1CCC(N2CCC(C(=O)N3CCOCC3)CC2)CC1`, the inhibition is -6.29% (inactive).

Take `CCSc1cc(N2CCOCC2)nc(-c2ccccc2)n1`: the inhibition is 8.27% (inactive).

In the case of `Cc1cc(C)n(-c2ccccc2[N+](=O)[O-])n1`, the inhibition was -3.52% (inactive).

Turning to `O=[N+]([O-])c1ccccc1/C=N/Nc1nc(N2CCCC2)nc(N2CCCC2)n1`, the inhibition was 2.55% (inactive).

With `O=C(/C(=C\c1ccccc1)c1nc2ccccc2[nH]1)c1ccc(Cl)cc1`, the inhibition is 12.1% (inactive).

With `O=C(/C(=C/c1ccc(Cl)cc1)c1nc2ccccc2[nH]1)c1ccccc1`, the inhibition is 0.75% (inactive).

With `Nc1nsnc1C(=O)NCCO`, the inhibition is -5.83% (inactive).

On to `O=C1CS/C(=N/N=C/c2c[nH]c3ccccc23)N1`, for which the inhibition is 2.46% (inactive).

As for `O=C(CSc1n[nH]c(-c2ccccc2)n1)N1CCOCC1`, the inhibition is -3.77% (inactive).

Regarding `CCN(CC)CC(=O)NN=C(c1ccccc1)c1ccccc1`, the inhibition is -1.34% (inactive).

`O=C(CN1CCCC1)NN=C(c1ccccc1)c1ccccc1`: the inhibition was -2.73% (inactive).

As to `NC(=S)N=Nc1c(O)[nH]c2c(Br)cc(Br)cc12`, the inhibition is -0.35% (inactive).

Regarding `COc1ccc(C(=O)NCC(=O)NCC(=O)OCC(=O)c2ccc(Br)cc2)cc1`, the inhibition was 7.79% (inactive).

Take `Cc1csc(NC(=O)COCC(=O)O)c1-c1nc2ccccc2s1`: the inhibition was -5.81% (inactive).

Take `Cc1csc(NC(=O)CSCC(=O)O)c1-c1nc2ccccc2s1`: the inhibition was -1.68% (inactive).

With `Cc1cc(C(=O)OCC(=O)Nc2ccc(F)cc2F)c(C)o1`, the inhibition is 4.91% (inactive).

On to `COc1ccc(/C=C/C(=O)NC2CC3CCC2C3)cc1` (stereo not drawn), for which the inhibition is 14.7% (inactive).

As for `O=C(/C=C/c1ccccc1)NC1CC2CCC1C2` (stereo not drawn), the inhibition was -10.2% (inactive).

Consider `Cc1c(C(=O)NC(C(C)C)C(C)C)cccc1[N+](=O)[O-]`, for which the inhibition is -0.36% (inactive).

For `CC1CN(c2ccc(C(=O)c3ccccc3C(=O)O)cc2[N+](=O)[O-])CC(C)O1` (stereo not drawn), the inhibition is -1.03% (inactive).

On to `O=C1CCCC2=C1C(c1ccco1)Nc1ccc(C(=O)c3ccccc3)cc1N2` (stereo not drawn), for which the inhibition is 1.55% (inactive).

For the compound `O=C1CCCC2=C1C(c1ccccn1)Nc1ccc(C(=O)c3ccccc3)cc1N2` (stereo not drawn), the inhibition was -10.7% (inactive).

In the case of `O=C(NCc1cccnc1)c1cccc(OC2CCN(Cc3ccc(CO)o3)CC2)c1`, the inhibition is 3.84% (inactive).
